# Laboratory results from PubChem BioAssay AID1159580 (chemical genetic matrix, 2015).
# The campaign covered roughly 5,500 compounds. About 2,000 (36%) were called active. Not shown: some 18% with an inconclusive outcome. The list shows a part of the results. Unmarked numbers belong to inactive results. No stated cut-off is given here; in the data, active means normalized growth mostly below about 0.91 (no sharp cut-off); inconclusive means no clear call, values can overlap the other calls; inactive means mostly above about 0.92.
# Assay: chemical genetic growth profiling, strain panel (AID 1159580);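 further: tested at 20 µM; growth read once vehicle control cultures reached saturation at 30 °C; 1 = growth at the plate median or of vehicle wells; lower values mean less growth of the strain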
# Settings: growth OD
compound,measurement,setting,value
O=C(O)c1cc(O)c(O)c(O)c1,normalized growth,"S. cerevisiae deletion strains, locus YJR066W, strain TOR1, hits give low values",0.929
same,normalized growth,"S. cerevisiae deletion strains, locus YKL009W, strain mrt4, hits give low values",1.03
same,normalized growth,"S. cerevisiae deletion strains, locus YKL068W, hits give low values",1
same,normalized growth,"S. cerevisiae deletion strains, locus YKL085W, strain MDH1 (second series), hits give low values",1.03
same,normalized growth,"S. cerevisiae deletion strains, locus YKL085W, strain MDH1, hits give low values",1.03
same,normalized growth,"S. cerevisiae deletion strains, locus YKL160W, strain elf1, hits give low values",1.05
same,normalized growth,"S. cerevisiae deletion strains, locus YKR001C, strain vps1, hits give low values",1.07
same,normalized growth,"S. cerevisiae deletion strains, locus YKR026C, strain gcn3, hits give low values",1.02
same,normalized growth,"S. cerevisiae deletion strains, locus YKR091W, strain srl3, hits give low values",1.01
same,normalized growth,"S. cerevisiae deletion strains, locus YLL001W, strain dnm1, hits give low values",0.997
same,normalized growth,"S. cerevisiae deletion strains, locus YLL026W, hits give low values",1
same,normalized growth,"S. cerevisiae deletion strains, locus YLL041C, strain sdh2, hits give low values",1.04
same,normalized growth,"S. cerevisiae deletion strains, locus YLR027C, strain aat2, hits give low values",1.04
same,normalized growth,"S. cerevisiae deletion strains, locus YLR039C, strain RIC1, hits give low values",1.34 [resistant] (active)
same,normalized growth,"S. cerevisiae deletion strains, locus YLR058C, strain SHM2, hits give low values",1.06
same,normalized growth,"S. cerevisiae deletion strains, locus YLR102C, strain apc9, hits give low values",1.02
same,normalized growth,"S. cerevisiae deletion strains, locus YLR113W, strain HOG1, hits give low values",0.985
same,normalized growth,"S. cerevisiae deletion strains, locus YLR221C, strain rsa3, hits give low values",0.981
same,normalized growth,"S. cerevisiae deletion strains, locus YLR258W, strain gsy2, hits give low values",1.05
same,normalized growth,"S. cerevisiae deletion strains, locus YLR262C, strain YPT6 (second series), hits give low values",1.03
same,normalized growth,"S. cerevisiae deletion strains, locus YLR262C, strain YPT6, hits give low values",1.26
same,normalized growth,"S. cerevisiae deletion strains, locus YLR268W, strain sec22, hits give low values",1.04
same,normalized growth,"S. cerevisiae deletion strains, locus YLR320W, strain mms22, hits give low values",1.02
same,normalized growth,"S. cerevisiae deletion strains, locus YLR330W, strain CHS5, hits give low values",1.03
same,normalized growth,"S. cerevisiae deletion strains, locus YLR342W, strain FKS1 (second series), hits give low values",1.05
same,normalized growth,"S. cerevisiae deletion strains, locus YLR342W, strain FKS1, hits give low values",1.03
same,normalized growth,"S. cerevisiae deletion strains, locus YLR357W, strain rsc2, hits give low values",1.06
same,normalized growth,"S. cerevisiae deletion strains, locus YLR370C, strain arc18, hits give low values",1.02
same,normalized growth,"S. cerevisiae deletion strains, locus YLR371W, strain rom2, hits give low values",1.05
same,normalized growth,"S. cerevisiae deletion strains, locus YLR384C, strain iki3, hits give low values",1.02
same,normalized growth,"S. cerevisiae deletion strains, locus YLR418C, strain cdc73, hits give low values",1.11
same,normalized growth,"S. cerevisiae deletion strains, locus YML016C, strain PPZ1, hits give low values",1.03
same,normalized growth,"S. cerevisiae deletion strains, locus YML032C, strain rad52, hits give low values",1.03
same,normalized growth,"S. cerevisiae deletion strains, locus YML120C, strain ndi1, hits give low values",1.01
same,normalized growth,"S. cerevisiae deletion strains, locus YML124C, strain tub3, hits give low values",1.02
same,normalized growth,"S. cerevisiae deletion strains, locus YMR058W, strain fet3, hits give low values",1.01
same,normalized growth,"S. cerevisiae deletion strains, locus YMR078C, strain ctf18, hits give low values",1.03
same,normalized growth,"S. cerevisiae deletion strains, locus YMR125W, strain sto1, hits give low values",1.03
same,normalized growth,"S. cerevisiae deletion strains, locus YMR129W, hits give low values",1.03
same,normalized growth,"S. cerevisiae deletion strains, locus YMR205C, strain PFK2, hits give low values",1.06
same,normalized growth,"S. cerevisiae deletion strains, locus YMR223W, strain ubp8, hits give low values",1.02
same,normalized growth,"S. cerevisiae deletion strains, locus YMR231W, strain pep5, hits give low values",1.01
same,normalized growth,"S. cerevisiae deletion strains, locus YMR307W, strain GAS1, hits give low values",1.24
same,normalized growth,"S. cerevisiae deletion strains, locus YNL067W, strain RPL9B, hits give low values",1.02
same,normalized growth,"S. cerevisiae deletion strains, locus YNL071W, strain lat1, hits give low values",1.06
same,normalized growth,"S. cerevisiae deletion strains, locus YNL183C, strain NPR1, hits give low values",0.933
same,normalized growth,"S. cerevisiae deletion strains, locus YNL209W, strain ssb2, hits give low values",1.01
same,normalized growth,"S. cerevisiae deletion strains, locus YNL233W, strain BNI4, hits give low values",1.08
same,normalized growth,"S. cerevisiae deletion strains, locus YNL248C, strain rpa49, hits give low values",1.08
same,normalized growth,"S. cerevisiae deletion strains, locus YNL250W, strain rad50, hits give low values",1.05
same,normalized growth,"S. cerevisiae deletion strains, locus YNL271C, strain bni1, hits give low values",1.01
same,normalized growth,"S. cerevisiae deletion strains, locus YNL298W, strain CLA4, hits give low values",1.01
same,normalized growth,"S. cerevisiae deletion strains, locus YNL307C, strain MCK1, hits give low values",1.03
same,normalized growth,"S. cerevisiae deletion strains, locus YNL322C, strain KRE1 (second series), hits give low values",1.03
same,normalized growth,"S. cerevisiae deletion strains, locus YNR049C, strain mso1, hits give low values",1.01
same,normalized growth,"S. cerevisiae deletion strains, locus YNR052C, strain pop2, hits give low values",1.01
same,normalized growth,"S. cerevisiae deletion strains, locus YOL006C, strain TOP1, hits give low values",1.36
same,normalized growth,"S. cerevisiae deletion strains, locus YOL012C, strain htz1",0.913
same,normalized growth,"S. cerevisiae deletion strains, locus YOL147C, strain pex11, hits give low values",1.02
same,normalized growth,"S. cerevisiae deletion strains, locus YOR001W, strain rrp6, hits give low values",0.981
same,normalized growth,"S. cerevisiae deletion strains, locus YOR061W, strain CKA2, hits give low values",1.04
same,normalized growth,"S. cerevisiae deletion strains, locus YOR069W, strain VPS5, hits give low values",1.03
same,normalized growth,"S. cerevisiae deletion strains, locus YOR070C, strain gyp1, hits give low values",1.02
same,normalized growth,"S. cerevisiae deletion strains, locus YOR080W, strain dia2, hits give low values",1.01
same,normalized growth,"S. cerevisiae deletion strains, locus YOR083W, strain WHI5, hits give low values",0.995
same,normalized growth,"S. cerevisiae deletion strains, locus YOR106W, strain vam3, hits give low values",1.05
same,normalized growth,"S. cerevisiae deletion strains, locus YOR136W, strain idh2, hits give low values",1.02
same,normalized growth,"S. cerevisiae deletion strains, locus YOR144C, strain elg1, hits give low values",1.01
same,normalized growth,"S. cerevisiae deletion strains, locus YOR184W, strain ser1, hits give low values",1.05
same,normalized growth,"S. cerevisiae deletion strains, locus YOR231W, strain MKK1, hits give low values",0.971
same,normalized growth,"S. cerevisiae deletion strains, locus YOR265W, strain rbl2, hits give low values",1
same,normalized growth,"S. cerevisiae deletion strains, locus YOR270C, strain vph1, hits give low values",1.17
same,normalized growth,"S. cerevisiae deletion strains, locus YOR290C, strain snf2, hits give low values",1.05
same,normalized growth,"S. cerevisiae deletion strains, locus YOR316C, strain cot1, hits give low values",1.02
same,normalized growth,"S. cerevisiae deletion strains, locus YPL051W, strain arl3, hits give low values",1.04
same,normalized growth,"S. cerevisiae deletion strains, locus YPL055C, strain LGE1, hits give low values",1.1
same,normalized growth,"S. cerevisiae deletion strains, locus YPL078C, strain atp4, hits give low values",1.05
same,normalized growth,"S. cerevisiae deletion strains, locus YPL106C, strain sse1, hits give low values",1.06
same,normalized growth,"S. cerevisiae deletion strains, locus YPL240C, strain hsp82, hits give low values",1.01
same,normalized growth,"S. cerevisiae deletion strains, locus YPL256C, strain CLN2, hits give low values",0.968
same,normalized growth,"S. cerevisiae deletion strains, locus YPR119W, strain clb2, hits give low values",1.05
same,normalized growth,"S. cerevisiae deletion strains, locus YPR141C, strain kar3, hits give low values",1.02
same,normalized growth,"S. cerevisiae deletion strains, locus YPR163C, strain tif3, hits give low values",1.03
same,normalized growth,"S. cerevisiae deletion strains, locus YPR167C, strain met16, hits give low values",1.05
same,normalized growth,"S. cerevisiae deletion strains, strain wtn01, hits give low values",1.03
same,normalized growth,"S. cerevisiae strains, strain wild type, hits give low values",1.07
